From ChEMBL document CHEMBL3988442, “University of Dundee, Small-Polar-MMV Screening Library” (2021)
Out of some 38,000 compounds screened, about 1,200 (3.2%) showed an effect of 50% or more. The median lay at about -58%. Only a selection was taken, and strong results are over-represented in it overall.

tested on: Plasmodium falciparum; assay: Calibr Malaria Delayed Death Assay SOP; assay type: functional, organism-based; set-up: scale not given: in the data most compounds retested in dose-response had high values; settings: concentration 4.99e-06 (unit not given; other assays of the set use mol/L)

Structure (SMILES)	Percent Effect
CN(C)[C@H]1COC[C@@H]2CN(Cc3ccc4c(c3)OCO4)C[C@@H]21.O=C(O)C(F)(F)F.O=C(O)C(F)(F)F	25.51%
CCOC[C@@H]1CC[C@H]2[C@H](CCN2C(=O)c2ccncc2F)O1	-16.41%
COc1ccc(C[C@H]2CN(c3nnc(C)s3)CC[C@H]2OC)cc1.O=C(O)C(F)(F)F	-6.177%
Cc1nc(C2CCCN2CCCn2c(=O)oc3ccccc32)no1 (stereo not drawn)	-48.08%
CNS(=O)(=O)c1cccc(C(C)NCc2ccc(F)cc2F)c1 (stereo not drawn)	-6.511%
CC(O)CCN(C)C(=O)Nc1cccc(F)c1 (stereo not drawn)	-108.7%
CCOc1ccc2[nH]c3c(N(C)CC4OCCO4)ncnc3c2c1	-160.2%
N#Cc1cc(Br)ccc1NC1CCN(CC(N)=O)CC1	19.71%
Cc1nnc(NC(=O)CN2CCCC(c3ccn[nH]3)C2)s1 (stereo not drawn)	85.62%
CO[C@H]1CN(C(=O)c2ccnnc2)[C@@H]2COC[C@H]12	-17.32%
CC(C)c1nc(CNC2CCCN(c3cccnn3)C2)no1 (stereo not drawn)	-23.44%
O=C(C1=COCCO1)N1CC(Oc2nc3c(Cl)cccc3s2)C1	-117.3%
Cc1n[nH]cc1CNC1CCN(c2cccc(C(F)(F)F)c2)CC1	62.67%
Cc1ccnc(CC(C)N(C)c2cc(C3CCNCC3)nc(C)n2)c1 (stereo not drawn)	-104.4%
CN(CCc1ccccn1)Cc1nccn1Cc1ccccc1	56%
CCN(CC)C(=O)c1nnsc1-c1ccc(C)cc1	-12.06%
CC1CCCCN1CCNC(=O)c1ccn(-c2cccc(F)c2)n1 (stereo not drawn)	62.87%
CC(=O)N1CCc2nc(-c3ccccc3)nc(NC(C)C)c2CC1	-31.72%
O=C1COC2(CCN(C(=O)[C@H]3CCCO3)CC2)CN1Cc1ccccn1	-79.26%
O=C(NCC(O)COc1ccc(C(F)(F)F)cc1)Nc1nncs1 (stereo not drawn)	-99.86%
NC(=O)CN1CC2(CCC1=O)CCN(C(=O)c1ccccc1F)CC2	-172.5%
CCN1CCCN(S(=O)(=O)c2cnc3onc(C)c3c2)CC1	-44.36%
CC(=O)N(C)CC(=O)NC(C)c1ccc(OCCC(C)C)cc1 (stereo not drawn)	-42.24%
COCCCN1CCC(NC2CSCCc3ccccc32)CC1 (stereo not drawn)	-4.969%
Cc1ccc(OCCN(C)C2CCOC2=O)cc1 (stereo not drawn)	-120.6%
O=C(NCc1cc(=O)n2c(n1)CN(CC1CC1)CCC2)c1ccsc1.O=C(O)C(F)(F)F	-77.99%

Structure (SMILES)	Percent Effect
c1csc(CN(Cc2ccsc2)CC2CCCO2)n1 (stereo not drawn)	-152.6%
CN(C)CCN1C[C@@H]2CN(S(=O)(=O)c3ccccc3)C[C@@H]2C1=O.O=C(O)C(F)(F)F	-103%
CC(C)c1cc(NC(=O)c2ccc(C(=O)NC(C)(C)C)cc2)[nH]n1	62.94%
CC(C)(C)c1nccc(N2CCN(C3CCS(=O)(=O)C3)CC2)n1 (stereo not drawn)	-36.45%
CC(=O)N1CCC(C(=O)NCCc2c[nH]c3cc(C)ccc23)CC1	-74.03%
Cc1cc(C)cc(C(=O)N2CCCN(CC(N)=O)CC2)c1	-30.23%
CN1CCN(C[C@H]2CC[C@@H](Cc3ccc(CN4CCCC4)cc3)O2)CC1	35.77%
CC1CN(CC2CCCC2)CCN1c1ccc2nncn2n1 (stereo not drawn)	68.96%
COc1ncccc1C(=O)N1CC[C@H]2C[C@H](c3noc(C)n3)O[C@@H]2C1	-68.36%
Cc1cccc(C(=O)NCC2CCS(=O)(=O)C2)n1 (stereo not drawn)	-33.59%
O=C(NCCCN1CCCC1=O)c1nc(-c2ccc3cc[nH]c3c2)no1	-52.39%
CC(C)n1cnnc1CCNCc1cn(CCC(N)=O)c2ccccc12	-17.79%
Cc1c(CN2CC[C@@H](N3CCC(O)CC3)[C@H](O)C2)[nH]c2ccc(Cl)cc12	53.46%
O=C(c1ccc(-n2cccc2)c(F)c1)N1CCCN2CCCC2C1 (stereo not drawn)	6.651%
O=c1ccc(-c2cccs2)nn1CN1CCc2ccccc2C1	-135%
Fc1ccc(CNC2CCN(CCc3ccncc3)CC2)cc1F	89.24%
C=C(C)CN1CCC(NC(=O)Nc2ccc(F)c(C(N)=O)c2)CC1	-90.89%
Cc1noc(C)c1CN1CCN(CCN(C)C)c2ncccc2C1.O=C(O)C(F)(F)F.O=C(O)C(F)(F)F.O=C(O)C(F)(F)F	19.65%
CCC(NCc1ccccc1C)c1ccccc1OCC(=O)NC (stereo not drawn)	78.75%
COc1ccc(-c2cc(C3(O)CCOC(C)(C)C3)on2)cc1 (stereo not drawn)	-20.9%
Nc1nc2c(c(NCc3cnc4c(c3)CCC4)n1)CCNC2	-34.51%
CC(C)(C)CC(=O)Nc1cnn(-c2ccccc2S(C)(=O)=O)c1	-5.765%
CN(C)S(=O)(=O)N1CC[C@]2(O)CCN(Cc3cc(F)cc(F)c3)C[C@@H]2C1	-90.9%
Cc1cc(CNC(=O)N2CCN(c3ccc(Cl)cn3)CC2)c(C)o1	-63.56%
CCCn1ncc(-c2ccnc(N[C@@H]3C[C@@H]4CC[C@H]3C4)n2)c1C	-33.21%
CC(C)CN(Cc1ccccn1)Cc1ccccc1C(=O)O	-129.3%

Structure (SMILES)	Percent Effect
CC1c2ncc(Cn3cccn3)n2CCN1Cc1ccccn1.O=C(O)C(F)(F)F.O=C(O)C(F)(F)F (stereo not drawn)	-97.72%
O=c1[nH]cnc2[nH]c(N3CCCCC3)nc12	-26.61%
CC(C)N1CCO[C@@H]2CN(S(=O)(=O)c3cccs3)CC[C@@H]2C1.O=C(O)C(F)(F)F	50.24%
CC(C)c1ncc2c(n1)CN(CCCc1nc3ccccc3o1)CC2	69.07%
Cc1sc2nc(C(F)(F)F)nc(N3CCCN(C)CC3)c2c1C	75.15%
Cn1ccnc1CN1CC2(CCN(Cc3ccncc3)C2)C1	-45.53%
CCN(CC)Cc1nnc2sc(-c3cc(C(C)C)[nH]n3)nn12	-70.51%
O=C(NCc1ccco1)[C@@H]1CC[C@@H]2[C@@H](CCN2CC2CC2)O1.O=C(O)C(F)(F)F	7.283%
CCOc1cccc(CNc2ccccc2Cl)c1O	-149%
COc1ccc(NC(=O)c2cc3c([nH]c2=O)CCCC3=O)c(OC)c1	-49.85%
Cc1cccc(CNC2CCCc3c2cnn3C)c1.Cl (stereo not drawn)	-40.76%
C[C@]1(O)CN(Cc2ncccc2F)CC[C@@H]1Oc1cccc(F)c1	-43.28%
N#Cc1ccc(F)c(CNc2ccc(F)cc2OCCO)c1	-1.485%
Cc1[nH]c(=O)[nH]c(=O)c1CN1CCCC(CCc2ccccc2)C1 (stereo not drawn)	-20.63%
CCc1c(C)sc2nc3n(CC(N)=O)nc(SC)n3c(=O)c12	-38.8%
O=C(O)C(F)(F)F.O=C(O)C(F)(F)F.O=C(O)c1c(-c2cncnc2)ncc2c1CCN(Cc1ccco1)C2	-132.8%
CN1CCC(N(Cc2ccncc2)Cc2nc3c(s2)CCCC3)CC1	7.357%
CCn1ccnc1CN1CCCC1C(=O)Nc1nccs1 (stereo not drawn)	84.6%
CN(Cc1cccnc1)CC1CC12CCN(c1nncs1)CC2.O=C(O)C(F)(F)F.O=C(O)C(F)(F)F.O=C(O)C(F)(F)F (stereo not drawn)	-14.98%
CCc1c(C)sc2nc3n(CCN(C)C)nc(SC)n3c(=O)c12	13.06%
CCN(CCO)Cc1ccc(Br)c2cccnc12	54.32%
Cc1nc2c(c(NCC(O)C(F)(F)F)n1)CCNCC2 (stereo not drawn)	-130.8%
CCCn1ccnc1CN1CCc2[nH]cnc2C1Cc1ccccc1 (stereo not drawn)	64.79%
CC(=O)N1CCCn2nc(CNS(=O)(=O)N(C)C(C)C)cc2C1	-134.1%
CCC(=O)NC(CC)c1ccccc1C (stereo not drawn)	-70.92%
CNCC[C@H]1CC(C)(C)Oc2ccc(OC)cc21	72.51%

Structure (SMILES)	Percent Effect
Cc1cn2c(n1)C(CNCC1=Cc3ccccc3OC1)CCC2 (stereo not drawn)	78.44%
COCc1n[nH]/c(=N/C(=O)COc2cnc(C)cc2O)s1	-11.35%
CCN1CC2(CC1=O)CN(C(C)=O)CCN(C(=O)NC)C2 (stereo not drawn)	-42.52%
CNS(=O)(=O)c1cccc(C(C)NCc2ccc(C)c(C)c2)c1 (stereo not drawn)	61.29%
Cc1cnn(CCNCc2csc(COc3ccccc3)n2)c1	42.25%
COCCNC(=O)c1ccc2c(=O)n3c(nc2c1)CCCCCC3	-86.41%
CN(C)[C@H]1CCN(c2ccnc(C(=O)NCc3ccco3)c2)C1	-104.8%
Cc1nccc(-c2cccc(NCC(=O)N3CCOC(C)C3)c2)n1 (stereo not drawn)	-139.7%
COc1ccc(-c2cc(C3CCN(C(C)=O)CC3)ccn2)cc1	-100.7%
Cc1ccc(C(=O)O)cc1CNC(=O)CN1CC[C@](C)(O)C(C)(C)C1	-2.954%
CCOCCC(=O)N1CCN(CC(C)O)CC1 (stereo not drawn)	-101.9%
Fc1cccnc1N1CCC2(CNCCC2(F)F)C1 (stereo not drawn)	45.04%
O=C(CN1CC(c2ccccc2)CC1=O)N1CCN(c2nccs2)CC1 (stereo not drawn)	-33.46%
Cc1ccc2nc(CN3CCN(C4CCCC4)C(=O)C3)cc(O)c2c1	-147.5%
Cc1cc(CN2CCN(c3ccc4nncn4n3)CC2)no1	-4.981%
COC(=O)C(O)C1CCN(CCc2ccncc2)CC1 (stereo not drawn)	-64.35%
CC(C)CN1CCC2(CC1)CC(NS(C)(=O)=O)c1ccccc1O2.O=C(O)C(F)(F)F (stereo not drawn)	-52.98%
Cn1ccnc1CN1CCC(F)(F)C2(CCN(c3cnccn3)C2)C1.O=C(O)C(F)(F)F (stereo not drawn)	-1.841%
COCC(=O)N(Cc1ccc2[nH]ccc2c1)C1CC1	-74.09%
O=C(Cc1ccccc1Cl)NCC1CCN(Cc2ccsc2)CC1	33.59%
COC(C)(C)C(=O)NCC1CCN(Cc2cc3ccccc3[nH]2)C1 (stereo not drawn)	-53.37%
Nc1nc(CN2CCCC(Cn3cncn3)C2)nc2ccccc12 (stereo not drawn)	-138.6%
CC(O)CNCc1ccccc1C(F)(F)F.Cl (stereo not drawn)	-50.42%
c1csc(C(CNCc2cccc3c2OCO3)N2CCOCC2)c1 (stereo not drawn)	39.98%
Cc1nc[nH]c1-c1nccn1CCN1CCCC1=O	-100.3%
